Screens as filed in PubChem.
Mcl1-Bid inh: Mcl-1/Bid binding inhibitors, primary screen, biochemical, TR-FRET, 1536-well; Induced myeloid leukemia cell differentiation protein Mcl-1 (Homo sapiens), Q07820; TR-FRET Mcl-1/Bid-Dy647 peptide binding; inhibition, % at 21.7 µM; actives 0.97% (n = 220,000); AID 1021, 2008;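 active = compounds that cut the binding signal by more than half at the single screening dose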;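 also: His-tagged Mcl-1 with europium anti-His antibody binding Bid BH3 peptide; 0% = Mcl-1 plus peptide wells and 100% = peptide-only wells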
Target sequence (Q07820 whole entry, looked up): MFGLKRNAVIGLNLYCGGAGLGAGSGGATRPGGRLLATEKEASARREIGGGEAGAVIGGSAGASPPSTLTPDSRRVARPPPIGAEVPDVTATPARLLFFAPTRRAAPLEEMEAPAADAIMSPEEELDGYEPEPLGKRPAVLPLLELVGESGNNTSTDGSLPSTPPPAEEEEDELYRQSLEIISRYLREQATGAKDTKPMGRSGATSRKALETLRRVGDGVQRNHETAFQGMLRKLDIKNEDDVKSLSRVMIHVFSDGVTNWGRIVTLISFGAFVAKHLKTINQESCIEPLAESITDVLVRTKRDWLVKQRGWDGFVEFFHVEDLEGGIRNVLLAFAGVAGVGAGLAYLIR
GLD-1 RNA inh: GLD-1/TGE RNA complex disruptors, primary screen, biochemical, fluorescence polarization; inhibition, % at 5.96 µM; actives 0.44% (n = 320,000); AID 2280, 2010; Female germline-specific tumor suppressor gld-1 (Caenorhabditis elegans), Q17339; purified GLD-1 + fluorescein TGE RNA;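 active = percent inhibition above a per-plate cutoff, the plate mean of test compounds plus 3 SD, cut at about 30% in these data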;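 also: 0% = DMSO wells with GLD-1 and probe and 100% = wells lacking GLD-1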
MCL1 BIM primary: inhibitors of MCL1 binding to BIM-BH3, primary screen, biochemical, fluorescence polarization; Induced myeloid leukemia cell differentiation protein Mcl-1 (Homo sapiens), Q07820; GST-MCL1 / FITC-Bim-BH3 fluorescence polarization; inhibition, % at 10.9 µM; actives 0.68% (n = 320,000); AID 2057, 2009;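 active = inhibition above the mean inhibition of all tested compounds plus 3 SD, set per campaign, cut at about 40% in these data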;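 also: 0% = DMSO wells and 100% = unlabeled Bim-BH3 peptide control; higher means more loss of mP so more displacement of Bim peptide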
Bcl-xL primary: inhibitors of human Bcl-xL, primary screen, biochemical, fluorescence polarization, HTS; GST-Bcl-xL / FITC-Bim BH3 peptide fluorescence polarization; inhibition, % at 10.9 µM; actives 0.7% (n = 320,000); AID 2129, 2009;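 active = inhibition above the mean of all tested compounds plus 3 SD, cutoff set per campaign, cut at about 30% in these data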;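 also: 0% = DMSO wells and 100% = unlabeled Bim-BH3 peptide competitor; inhibitors lower millipolarization by displacing the labeled peptide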
Target sequence (Q07817 whole entry, looked up): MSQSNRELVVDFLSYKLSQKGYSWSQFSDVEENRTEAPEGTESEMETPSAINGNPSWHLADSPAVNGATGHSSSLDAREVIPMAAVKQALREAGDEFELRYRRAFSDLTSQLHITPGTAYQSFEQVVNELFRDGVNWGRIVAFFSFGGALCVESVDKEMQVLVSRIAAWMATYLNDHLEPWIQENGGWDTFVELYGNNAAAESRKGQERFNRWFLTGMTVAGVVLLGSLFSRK
Bim-Mcl-1: inhibitors of Bim peptide binding to Mcl-1, primary screen, biochemical, bead-based flow cytometry, multiplex | Induced myeloid leukemia cell differentiation protein Mcl-1 (Homo sapiens), Q07820 | Bim peptide-Mcl-1 binding | inhibition, % at 10 µM | actives 0.1% (n = 190,000); in the data active = inhibition above about 40%;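 also: 0% = no compound tracer wells and 100% = peptide blocker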
Mcl1 Noxa PPI: Mcl-1/Noxa binding inhibitors, primary screen, biochemical, TR-FRET, 1536-well. actives 1.5% (n = 220,000). TR-FRET Mcl-1/Noxa peptide binding, 2 h. inhibition, % at 21.7 µM. AID 1022, 2008. Induced myeloid leukemia cell differentiation protein Mcl-1 (Homo sapiens), Q07820;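 active = compounds that cut the protein-peptide binding signal by more than 50% relative to plate controls in a single-dose test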;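 also: His-tagged Mcl-1 with rhodamine Noxa BH3 peptide and terbium anti-His antibody; 0% = Mcl-1 plus Noxa peptide wells and 100% = peptide-only wells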
Numbers without * were called inactive; · = not tested or not shown. Most compounds without a hit are left out; they make up all but 2.3% or so of the library.

SMILES	Mcl1-Bid inh	GLD-1 RNA inh	MCL1 BIM primary	Bcl-xL primary	Bim-Mcl-1	Mcl1 Noxa PPI
CCCOc1ncnc2c1[nH]c1ccccc12	-18	0	-1	8	0	86*
COC(=O)CCCC1=CC2=C(c3ccccc3)C(=O)C(C)(OC(=O)C3CCCC3)C(=O)C2=CN1C1CC1 (centres undefined)	-90	14	17	20	·	1
CC(C)(C)C(=O)NC1CCN(S(C)(=O)=O)CC1	58*	-1	-3	0	-2	40
Cc1ccc2c(c1)C1(OCCCO1)C(=O)N2	·	6	10	6	·	·
CN(CC(=O)Nc1ccc(Cl)cc1)C(=O)CCc1nc2sc3c(c2c(=O)[nH]1)CCCC3	·	-3	-12	-10	·	·
CC1CCN(c2c(NCC3CCC(C(=O)NCCC4=CCCCC4)CC3)c(=O)c2=O)CC1 (centres undefined)	-31	-5	6	9	·	21
CC1(OC(=O)C2CCCC2)C(=O)C=C2C=C(c3ccsc3)N(CC3CC3)C=C2C1=O (centres undefined)	-82	17	31	27	·	8
CC1=CC(=O)C=C(C)C1=NOC(=O)c1cccc([N+](=O)[O-])c1	-10	-8	6	11	-3	53*
CC(=O)Oc1cccc(/C=c2\sc3nc(-c4ccco4)nn3c2=O)c1	-30	-1	25	11	-4	29
CC(C)C1Nc2ccc(S(N)(=O)=O)cc2C2C=CCC21 (centres undefined)	-39	11	20	20	0	42
Cc1cc(C(=O)COC(=O)CCc2nc3ccccc3s2)c(C)n1C	-44	5	-4	-5	0	59*
O=C(O)CC(CC(=O)Nc1ccc(F)c(Cl)c1)c1ccc(Cl)cc1Cl (centres undefined)	-9	7	-4	2	·	6
O=C(CCCSc1ccccc1)Nc1nc(-c2ccccn2)cs1	-66	0	19	11	-1	-63
Cc1ccccc1SCC(=O)OCC(=O)Nc1ccc(N(C)C)cc1	-6	2	4	5	1	61*
COc1ccc(N(C(=O)CCl)C(C)(C(=O)Nc2c(C)cccc2C)c2ccccn2)cc1 (centres undefined)	-13	0	1	2	-3	-14
Cc1cccn2c(=O)c3cc(C#N)c(=NC(=O)c4ccccc4)n(Cc4ccco4)c3nc12	·	20	31	35*	·	·
Cc1ccn2c(Nc3ccc4c(c3)OCO4)c(-c3ccc(O)cc3)nc2c1	-98	0	9	8	·	51*
Nc1nc(Cl)cc(N2CCC(c3cc(-c4ccc(Cl)cc4Cl)n[nH]3)CC2)n1	-4	-3	-4	2	1	66*
Cc1ccc2nc(/C(C#N)=C\c3ccc(N4CCCCC4)c([N+](=O)[O-])c3)[nH]c2c1	14	-15	-11	-4	0	58*
O=C(c1ccc2c(c1)OCO2)[C@@H]1[C@@H]2C(=O)N(C3CCCCC3)C(=O)[C@@H]2C2c3ccccc3C=CN21 (some centres undefined)	-13	·	·	·	0	-3
Cc1cnn(C(=O)c2cc(-c3ccccn3)nc3ccc(Cl)cc23)c1	-12	1	27	31*	0	33
CCOC(=O)c1sc(NC(=O)Nc2ccc(Cl)cc2)cc1C	7	12	-5	-2	2	100*
Cc1cc(C)nc(N2CCCC(C(=O)NNC(=O)c3ccncc3)C2)n1 (centres undefined)	-70	1	-1	3	·	-26
COc1ccc2cc(C3CC(c4cccs4)=NN3C(C)=O)c(Cl)nc2c1 (centres undefined)	54*	-8	1	1	·	15
O=C(NCCO)Nc1ccc2nc(-c3ccco3)c(-c3ccco3)nc2c1	18	78*	145*	136*	15	106*
SMILES	Mcl1-Bid inh	GLD-1 RNA inh	MCL1 BIM primary	Bcl-xL primary	Bim-Mcl-1	Mcl1 Noxa PPI
O=C(O)c1cc(-c2ccccc2)nn1CC1CC(c2cccc([N+](=O)[O-])c2)=NO1 (centres undefined)	·	2	12	9	·	·
CSc1ccc(CN2CCC(C(=O)NCc3ccc(C)cc3)CC2)cc1	50*	2	-7	3	0	29
CCOC(=O)C1CCCN(Cc2ccccc2OCC)C1 (centres undefined)	98*	2	11	2	-3	16
Nn1c(SCC(=O)NC(=O)NCc2ccco2)nnc1-c1ccc(OC(F)F)cc1	18	-3	4	-12	-4	96*
O=C(Cn1cnc2cc([N+](=O)[O-])ccc2c1=O)Nc1cccc(S(=O)(=O)N2CCOCC2)c1	-6	7	9	-1	-2	53*
CC(C)(C)CC(=O)Nc1nnc(SCC(=O)Nc2ccccc2F)s1	-25	5	1	-1	5	-6
COc1cc(/C=c2\sc3nc(-c4ccncc4)nn3c2=O)ccc1OC(C)=O	50	·	·	·	-4	70*
CCOC(=O)c1ccc(N(CC(=O)NCC2CCCO2)C(=O)CCC(=O)Nc2cc(C)on2)cc1 (centres undefined)	·	3	5	7	·	·
CC(=O)N1CCN(c2nc(-c3ccco3)c3c(c2C#N)CC(C)(C)SC3)CC1	-18	5	8	12	-3	17
Cc1[nH]n2c(=O)c3c(nc2c1-c1ccccc1)CCCC3	-10	1	2	2	-3	19
O=C(NC1CCCCC1)C(c1ccc(F)cc1)N(CCCN1CCOCC1)C(=O)c1ccc(CN2CCOCC2)o1 (centres undefined)	·	1	8	4	·	·
CC(C)c1ccccc1NC(=O)CNCCOc1ccccc1F	·	9	7	9	·	·
Cc1cc(C)n2nc(C)c(Br)c2n1	-12	6	7	-1	1	3
Cc1ccc2nc(SCC(=O)NC3CCCc4ccccc43)[nH]c2c1 (centres undefined)	4	1	-5	-4	-3	0
O=C(CCC(=O)c1ccc(Oc2ccccc2)cc1)Nc1cccc(Cl)c1	98*	1	-7	0	-9	7
CNC(=O)/C(C#N)=C/c1ccc(-c2ccc(OC)cc2[N+](=O)[O-])o1	66*	5	11	8	1	40
Cc1nnc(N2C(=O)c3ccc(Br)cc3C2=O)s1	·	-2	2	-1	·	·
Cc1ccc(OCCNC(=O)CCNC(=O)c2ccc(Cl)cc2)cc1	·	5	1	6	·	·
Cc1ccc(CN2C(=O)N/C(=C\c3ccc(-c4ccc(C(=O)O)cc4C)o3)C2=O)cc1	-16	7	24	12	·	57*
O=c1[nH]c(=S)[nH]c2c1C(c1ccc(Br)cc1)c1c([nH]c(=S)[nH]c1=O)O2	·	2	72*	39*	·	·
CCCC(C(=O)NNC(=O)c1cc(C)oc1C)c1ccccc1 (centres undefined)	·	-1	·	·	·	·
